# Results as given in the supplement of paper PMC11417369.
# ± gives the standard deviation of the averaged measurements. In all, about 25,000 sequences were measured (“ln(normalized median fluorescence intensity)”: median about 7.9, highest 2% from about 11 on). What follows is part of a selection rich in the highest values, with near analogues and random picks from the rest.
# Tested on: PfAP2-I AP2 domain 3 (GST-tagged)
# Assay: gcPBM binding intensity (ln(normalized median fluorescence intensity)); higher = stronger DNA binding
# Outline: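 An Agilent 4 × 180k array of primer-extended double-stranded 36-bp intergenic genomic probes, with negative controls, was incubated for 1 h with GST-tagged P. falciparum DNA-binding domains expressed in E. coli. Alexa488 anti-GST antibody detected bound protein, scanned at 488 nm. Binding intensity is the highest Masliner-normalised natural-log median intensity across replicate spots of either probe orientation.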
row,Sequence,gcPBM binding intensity (ln)
1,AAAAGGAGAAATATTGCACACGTGCAAAATGGTATG [CACACA_site4300],11.3 ± 0.085
2,AATATAATATAATGCACACATAAAACAAAAAAAAAA [CACACA_site3012],11 ± 0.86
3,TTATATCAAGGGAATGCATGCATATCGTTTTGTATT [TGCATGCA_site327],7.68 ± 0.88
4,ATATATATTAATTTTGTGCACAAATGGAAATGTTTG [GTGCAC_site9971],11 ± 0.2
5,TATTTTTTTTTTATATGTACATAATTTCAAATAAAT [XGTACX_site7747],7.97 ± 0.41
6,TAATGGATTATACGTGCACACATATATACAAATAAA [CACACA_site8116],10.97 ± 0.035
7,AAAATATAATATAATGCACACATAAAAAAAAAAAAA [CACACA_site7989],11.1 ± 0.49
8,TCTAATTTAAAATACACACACATATCTATAATATAT [CACACA_site7029],7.63 ± 0.28
9,TTTGTGTATATATAATGTACATTATATTTTTATTAT [XGTACX_site6506],8.13 ± 0.45
10,TATAAGTAGATAAGGGTGCACAATATAAATATATAG,11.55 ± 0.021
11,TTTTACATATACATGTGTACATAACAAAGAATGTTT [XGTACX_site2406],7.88 ± 0.57
12,ATTTCTTTTTTATTGAGTACATATGACCATGTTCAA [XGTACX_site5365],8.14 ± 0.38
13,AAATATATATATAGTTGTACATATATCGTATATATT [XGTACX_site7867],7.57 ± 0.45
14,TTTTATGCGCAATAAGTGCATTTAAAATATATATAT,11 ± 0.13
15,TAAATTTTTTTTTTTTGTACACAAAAATATAATATT [XGTACX_site8151],7.61 ± 0.31
16,AATATATATTTATATTGTACATATATATATATTTCT [XGTACX_site2603],7.55 ± 0.34
17,GGAAAAAATATATGCACACCCCCCAAAAAAAAAAAA [CACACA_site2222],10.6 ± 0.2
18,TTCCAAGAAATAATAGTGCATTATTCATTTTAATAA,11.5 ± 0.42
19,TCCTTTATTTTTAAAGTGCATATACATGTACATTAT [GTGCAC_site9445],9.675 ± 0.078
20,TCGTGCATAAATCATACACACACACCGATATATATA [CACACA_site8767],11.3 ± 0.67
21,GAACAAAATTTTATATGTACATAATATTTATATATA [XGTACX_site3667],8 ± 0.2

row,Sequence,gcPBM binding intensity (ln)
1,CAATTTATTATATATGTGCACATATAATTTTACAAA,9.59 ± 0.24
2,AAAAGGGAAATAAAATAAAAAAAGAAACATATATAG [CACACA_negctrl_site455],7.72 ± 0.76
3,TATCTTCAAGTATGTACACACTATATATAATAAAAT [CACACA_site5368],8.11 ± 0.13
4,AATATATGTTTAATTTCACACACAAATATACATTTT [CACACA_site9385],7.69 ± 0.65
5,CACATTAATTTTTGGGTGCACTTGGGAAATTTTGGT,10.9 ± 0.51
6,GGGATATTTTAAAGGGTGCATATTATTAAAATAATG,10.7 ± 0.51
7,CTTAAACTTTTAAATACACACATACAGACATACACA [CACACA_site6401],8.055 ± 0.021
8,GAAATAAATATAATATATATATATATATATATATGT [TGCATGCA_negctrl_site216],8.25 ± 0.38
9,TTTTTTTTCTTTTTTTGTACATAATAATATATAAAT [XGTACX_site6778],7.68 ± 0.35
10,TTATTTTTCTTTATTGGTACACACGAAAAAAAAATT [XGTACX_site6482],8.03 ± 0.3
11,TCGAACATTAACATAACACACATATATATATATATA [CACACA_site2900],9.27 ± 0.29
12,CAATGCAAGGCTTAAAAAAATGGGCATATTATATAT [GTGCAC_negctrl_site304],7.79 ± 0.83
13,TGTTTTATTTTTTTTGTGCACATACCTTTAGCATCA [GTGCAC_site9812],10.64 ± 0.064
14,ATTTTTGTTATTACATGTACCCATAATTATTATTAA [XGTACX_site3558],8.58 ± 0.75
15,TATATATTTGTTCACACACACACAAAAAAAAAAAAA [CACACA_site2475],8.08 ± 0.52
16,ACCCTATTTATATATACACACACATATATAAATAAA [CACACA_site8980],8.24 ± 0.36
17,ATAACAAAATGAAGAGTGCATTACCAAGTGGGTAAA [GTGCAC_site9450],10.93 ± 0.014
18,TTTTTAAAAAAACATACACACAAAAAAAAAAAAAAA [CACACA_site3935],8.11 ± 0.67
19,ATATATATATATATAGTGCACATTTATATAATTATT,11.43 ± 0.092
20,ATATAATTAAAAACATGTACATATATATATATATAT [XGTACX_site2882],9.27 ± 0.2
21,TAAGAAATAAATAGTACACACATAGACACCCACCGA [CACACA_site1516],8.86 ± 0.15

row,Sequence,gcPBM binding intensity (ln)
1,TGTCCAATTTTTTATCGTACATAATATATAAATAAA [XGTACX_site1705],8.01 ± 0.33
2,TTGTTCTTTTTTTTTTTATTTTTTAATTTGAAAAGA [CACACA_negctrl_site209],7.72 ± 0.5
3,TAATTATGCCAACACACACACACACCCAACTAAAAA [CACACA_site8823],8.22 ± 0.25
4,ATATAAAACTAATTTCTTTTTCTCCTTTTATTTTGT [CACACA_negctrl_site1251],7.8 ± 0.59
5,ACTATATATATAAGTGCATGTTCATTATACCTAAAG [TGCATGCA_site696],8.93 ± 0.57
6,AATGACATTCTTACACGTACAAAATAAAAAATAAAA [XGTACX_site6932],7.89 ± 0.59
7,TACTGCCTTCCATACCCACACACTTCCCATATATTT [CACACA_site2705],8.44 ± 0.69
8,TATAATATATTCATGTGTACATATATTTCGAACATA [XGTACX_site1754],8.01 ± 0.2
9,ACATATTAAATATGAGTGCAATATATATATATATAA,10.9 ± 0.43
10,AATCACAACGAACACACACACAAAAAAAAAAAAAAA [CACACA_site6790],7.96 ± 0.54
11,TATAAATTTATACCAGTGCATTTTGAAATATATATA,9.47 ± 0.057
12,TTTTTTATTTTGTGCACACACATAAAAATATAAATA [CACACA_site6497],11.01 ± 0.042
13,TATTTTTCCATAAAAATTTATATAGAAACAAATAAT [GTGCAC_negctrl_site103],7.75 ± 0.46
14,TAATATATAACGTGCACACACACATCTACGTATGAA [CACACA_site5080],10.82 ± 0.099
15,TAAGAAATAAATAGTACACACATAGACACCCACCCA [CACACA_site8429],8.65 ± 0.54
16,GTTTTAACAAAATTAGTGCATTTATCAATTATATAA,10.5 ± 0.14
17,AATATTATATATATGGGTACTAATTCCTTTAATTTC [XGTACX_site102],7.45 ± 0.53
18,AGCTACAAAAATTAATATATATATGTATAGTTATAC [TGCATGCA_negctrl_site531],7.38 ± 0.59
19,AAATTATAATATAATACACACATAAAAAAAAAATCA [CACACA_site3634],7.76 ± 0.45
20,TATATGAAGTACACAATACACACTAATTATATATAA [CACACA_site2608],8.155 ± 0.035
